Measured values published in PubChem BioAssay AID1159580 (chemical genetic matrix, 2015).
Screen size: about 5,500 compounds; about 2,000 (36%) were called active. Roughly 18% stayed inconclusive and do not appear here. Rule as the data show it: active = normalized growth mostly below about 0.91 (no sharp cut-off); inconclusive = no clear call, values can overlap the other calls; inactive = mostly above about 0.92. Some of the results follow.

Assay: chemical genetic growth profiling, strain panel (AID 1159580);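 also: tested at 20 µM; growth read once vehicle control cultures reached saturation at 30 °C; 1 = growth at the plate median or of vehicle wells; lower values mean less growth of the strain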
Conditions: S. cerevisiae deletion strains, growth OD

Measured: normalized growth

CN(C)c1ccc(C(=C2C=CC(=[N+](C)C)C=C2)c2ccc(N(C)C)cc2)cc1
active: locus YJR043C, strain POL32, stronger effect = lower value 0.373 | locus YJR066W, strain TOR1, stronger effect = lower value 0.0572 | locus YKL009W, strain mrt4, stronger effect = lower value 0.538 | locus YKL068W, stronger effect = lower value 0.431 | locus YKL085W, strain MDH1 (second series), stronger effect = lower value 0.429 | locus YKL085W, strain MDH1, stronger effect = lower value 0.429 | locus YKL160W, strain elf1, stronger effect = lower value 0.44 | locus YKR001C, strain vps1, stronger effect = lower value 0.514 | locus YKR026C, strain gcn3, stronger effect = lower value 0.573 | locus YKR091W, strain srl3, stronger effect = lower value 0.536 | locus YLL001W, strain dnm1, stronger effect = lower value 0.605 | locus YLL026W, stronger effect = lower value 0.536 | locus YLL041C, strain sdh2, stronger effect = lower value 0.468 | locus YLR027C, strain aat2, stronger effect = lower value 0.449 | locus YLR058C, strain SHM2, stronger effect = lower value 0.364 | locus YLR102C, strain apc9, stronger effect = lower value 0.449 | locus YLR113W, strain HOG1, stronger effect = lower value 1.5 [resistant] | locus YLR221C, strain rsa3, stronger effect = lower value 0.457 | locus YLR258W, strain gsy2, stronger effect = lower value 0.527 | locus YLR262C, strain YPT6 (second series), stronger effect = lower value 0.65 | locus YLR268W, strain sec22, stronger effect = lower value 0.553 | locus YLR320W, strain mms22, stronger effect = lower value 0.558 | locus YLR330W, strain CHS5, stronger effect = lower value 0.355 | locus YLR342W, strain FKS1 (second series), stronger effect = lower value 0.388 | locus YLR342W, strain FKS1, stronger effect = lower value 0.499 | locus YLR370C, strain arc18, stronger effect = lower value 0.564 | locus YLR371W, strain rom2, stronger effect = lower value 0.489 | locus YLR384C, strain iki3, stronger effect = lower value 0.486 | locus YLR418C, strain cdc73, stronger effect = lower value 0.769 | locus YML016C, strain PPZ1, stronger effect = lower value 0.345 | locus YML032C, strain rad52, stronger effect = lower value 0.583 | locus YML120C, strain ndi1, stronger effect = lower value 0.554 | locus YML124C, strain tub3, stronger effect = lower value 0.48 | locus YMR058W, strain fet3, stronger effect = lower value 0.59 | locus YMR078C, strain ctf18, stronger effect = lower value 0.546 | locus YMR125W, strain sto1, stronger effect = lower value 0.617 | locus YMR129W, stronger effect = lower value 0.505 | locus YMR205C, strain PFK2, stronger effect = lower value 0.688 | locus YMR223W, strain ubp8, stronger effect = lower value 0.524 | locus YMR231W, strain pep5, stronger effect = lower value 0.558 | locus YMR307W, strain GAS1, stronger effect = lower value 0.562 | locus YNL067W, strain RPL9B, stronger effect = lower value 0.315 | locus YNL071W, strain lat1, stronger effect = lower value 0.573 | locus YNL183C, strain NPR1, stronger effect = lower value -0.00369 | locus YNL209W, strain ssb2, stronger effect = lower value 0.435 | locus YNL233W, strain BNI4, stronger effect = lower value 0.338 | locus YNL248C, strain rpa49, stronger effect = lower value 0.6 | locus YNL250W, strain rad50, stronger effect = lower value 0.597 | locus YNL271C, strain bni1, stronger effect = lower value 0.458 | locus YNL298W, strain CLA4, stronger effect = lower value 0.511 | locus YNL307C, strain MCK1, stronger effect = lower value 0.521 | locus YNL322C, strain KRE1 (second series), stronger effect = lower value 0.626 | locus YNL322C, strain KRE1, stronger effect = lower value 0.318 | locus YNR049C, strain mso1, stronger effect = lower value 0.547 | locus YNR052C, strain pop2, stronger effect = lower value 0.497 | locus YOL147C, strain pex11, stronger effect = lower value 0.501 | locus YOR001W, strain rrp6, stronger effect = lower value 0.55 | locus YOR061W, strain CKA2, stronger effect = lower value 0.335 | locus YOR069W, strain VPS5, stronger effect = lower value 0.33 | locus YOR070C, strain gyp1, stronger effect = lower value 0.466 | locus YOR080W, strain dia2, stronger effect = lower value 0.569 | locus YOR083W, strain WHI5, stronger effect = lower value 0.547 | locus YOR106W, strain vam3, stronger effect = lower value 0.505 | locus YOR136W, strain idh2, stronger effect = lower value 0.549 | locus YOR144C, strain elg1, stronger effect = lower value 0.483 | locus YOR184W, strain ser1, stronger effect = lower value 0.604 | locus YOR231W, strain MKK1, stronger effect = lower value 1.28 [resistant] | locus YOR265W, strain rbl2, stronger effect = lower value 0.469 | locus YOR270C, strain vph1, stronger effect = lower value 0.762 | locus YOR290C, strain snf2, stronger effect = lower value 0.636 | locus YOR316C, strain cot1, stronger effect = lower value 0.454 | locus YPL051W, strain arl3, stronger effect = lower value 0.488 | locus YPL055C, strain LGE1, stronger effect = lower value 0.408 | locus YPL078C, strain atp4, stronger effect = lower value 0.643 | locus YPL106C, strain sse1, stronger effect = lower value 0.77 | locus YPL240C, strain hsp82, stronger effect = lower value 0.466 | locus YPL241C, strain CIN2, stronger effect = lower value 0.316 | locus YPL256C, strain CLN2, stronger effect = lower value 1.48 [resistant] | locus YPR119W, strain clb2, stronger effect = lower value 0.472 | locus YPR141C, strain kar3, stronger effect = lower value 0.559 | locus YPR163C, strain tif3, stronger effect = lower value 0.517 | locus YPR167C, strain met16, stronger effect = lower value 0.49 | strain wtn01, stronger effect = lower value 0.535
inactive: locus YLR039C, strain RIC1, stronger effect = lower value 0.713 | locus YLR262C, strain YPT6, stronger effect = lower value 0.753 | locus YLR357W, strain rsc2, stronger effect = lower value 1.04 | locus YOL012C, strain htz1 1.5
